Compounds without any hit were thinned out: in the full panel of roughly 83,000, 20% have a hit.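 Step 1: grow cells in 96-well plates. Step 2: add test compound at a single concentration. Step 3: incubate 48 h. Step 4: record percent growth.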 Unmarked numbers belong to inactive results. Active and inactive are the calls of the source.
System: RPMI-8226 leukemia
Assay: NCI-60 one-dose screen, 48 h (100 = growth as untreated, 0 = no growth, -100 = all killed)
Conditions: 10 µM unless noted
Description: Growth inhibition of the RPMI-8226 human tumor cell line is measured as a screen for anti-cancer activity. Cells are grown in 96 well plates and exposed to the test compound for 48 hours. Compounds are tested at a single concentration, which is 10^-5 M for most compounds. The reported endpoint is percent growth (GI% or GIPRCNT), where numbers from 0 - 100% represent growth inhibition, and numbers from -100% - 0 represent cell death. For example, a value of 40 represents 60% growth inhibition. A value of 0 means no net growth occurred over the course of the experiment. A value of -40 indicates 40% of cells at the beginning of the experiment died by the end of the experiment. A value of -100 means all cells are dead at the end of the experiment.
NCI-60 Human Tumor Cell Lines Screen was performed using the standard one-dose NCI protocol, which is described in more detail at https://dtp.cancer.gov/discovery_development/nci-60/default.htm.
Compounds with GIPRCNT values below 10 were considered active. Activity score was based on GIPRCNT using the following formula: […]
Score is 0 for GIPRCNT values of 100 or above, 50 for GIPRCNT values of 0, and 100 for GIPRCNT values of -100.

Question: With CCn1cc(C(=O)O)c(=O)c2cc(F)c(N3CCN(S(=O)(=O)c4ccc(Cl)cc4)CC3)cc21 as the compound, how does the growth read?
Answer: 13.4%

Question: For CC1(C)Oc2cc3oc(=O)ccc3cc2C[C@@H]1OCCOS(=O)(=O)c1ccc(C#N)cc1, which growth is on record?
Answer: 91.9%

Question: For COC(=O)c1ccc2[nH]c(O)c(C(=Nc3ccc(N(C)C(=O)CN4CCN(C)CC4)cc3)c3ccc4c(c3)OCO4)c2c1, which growth is on record?
Answer: -13.7% (active)

Question: With N#Cc1ccc(NC2c3ccccc3CC2O)cc1 (stereo not given) as the compound, how does the growth read?
Answer: 96.3%

Question: Which growth does the source give for Cc1nc(N)sc1C(=O)NCCO here?
Answer: 115%

Question: O=C(/C=C1\C(=O)N(Cc2ccccc2)c2ccccc21)c1ccc(OCCN2CCCCC2)cc1 was tested. Which growth did it give?
Answer: -33.9% (active)

Question: For CC1(C)N=C(N)N=C(N)N1c1cccc(CCCCOc2ccccc2)c1, which growth is on record?
Answer: 8.3% (active)

Question: With CCCC(=O)NNc1[nH]c(-c2ccc(OC)cc2)cc1C(=O)OCC as the compound, how does the growth read?
Answer: 98.4%

Question: Which growth does the source give for CN1CCN(Cc2ccc(NC(=O)c3cncc(C#Cc4c(N)ncc5ccc(F)cc45)c3)cc2C(F)(F)F)CC1 here?
Answer: 5.38% (active)

Question: Which growth does the source give for [N-]=[N+]=Nc1ncc(-c2ccc(C(F)(F)F)cc2)c(NC2CCCCCC2)n1 here?
Answer: -21% [100 µM] (active)

Question: How did the growth turn out when CCOC(=O)/C(C#N)=C(/CC)OCC was run?
Answer: 103%

Question: COc1ccc(CN2C(=O)/C(=C\C(=O)c3ccc(OCCN4CCCCC4)cc3)c3ccccc32)cc1 was tested. Which growth did it give?
Answer: -11.6% (active)

Question: Which growth does the source give for Nc1ccc(S(=O)(=O)c2ccc(NO)cc2)cc1 here?
Answer: 106%

Question: With CCCC(CCC)Oc1ccc(CCCC2=C(O)c3ccccc3C(=O)C2=O)cc1 as the compound, how does the growth read?
Answer: 22.5%

Question: Which growth does the source give for CC(Br)c1nc2ccccc2cc1C(N)=O (stereo not given) here?
Answer: 100%

Question: For O=C(/C=C/c1c[nH]c2ccccc12)c1cc2ccccc2o1, which growth is on record?
Answer: 60.1%

Question: Which growth does the source give for CCn1cnc(C[C@H](NC(=O)[C@@H](NC(=O)Nc2cc(C(F)(F)F)cc(C(F)(F)F)c2)C(C)C)C(=O)OC)c1 here?
Answer: -52.4% [100 µM] (active)

Question: COC1=CC(c2ccc[nH]2)=N/C1=C\c1[nH]c(C)c(C(=O)CCCCC(=O)NC(C)(C)C)c1C was tested. Which growth did it give?
Answer: 35.4%

Question: For O=C(CCC(=O)N(CCO)CCO)N(CCO)CCO, which growth is on record?
Answer: 101%

Question: For CC(=O)NCCN, which growth is on record?
Answer: 105%

Question: Which growth does the source give for CC(=O)N1CCN(CCNC(=O)n2cc(-c3ccncc3)c(-c3cc(O)cc(Cl)c3)n2)CC1 here?
Answer: 44.9%

Question: Which growth does the source give for Oc1ccc(CN(Cc2ccc(C(F)(F)F)cc2)Cc2ccc(O)c3ncccc23)c2cccnc12 here?
Answer: 11.7%

Question: With CCCNC(=O)Oc1ccc(/C(=C(/C)Cc2ccc(OC)cc2)c2ccc(OCCN3CCCCC3)cc2)cc1 as the compound, how does the growth read?
Answer: 77.5%

Question: For COc1ccc(-c2nc(SCC(C)C)nc(Nc3ccc([N+](=O)[O-])cc3)c2C#N)cc1, which growth is on record?
Answer: 93.9%

Question: COCC(=O)NNc1[nH]c(-c2ccc(OC)cc2)cc1C#N was tested. Which growth did it give?
Answer: 101%

Question: How did the growth turn out when Nc1ncn([C@@H]2O[C@H](CO)[C@@H](O)C2(F)F)c(=O)n1 was run?
Answer: 39.2%

Question: For CCCCCCCCCCCCCCCCCCOP(=O)(O)O, which growth is on record?
Answer: 100%

Question: With O=C(/C=C/c1cccc(O)c1)c1cccc(-n2cc(-c3ccc(Cl)cc3)[nH]c2=O)c1 as the compound, how does the growth read?
Answer: -53.2% (active)

Question: Which growth does the source give for CCCCCCC(C(=O)OCC)(C(=O)OCC)C1CCCCCC1 here?
Answer: 113%

Question: COc1ccc(C2=NN(C(=O)c3cc(-c4ccc(C)cc4)nc4ccccc34)C(c3cc(-c4ccccc4)nn3-c3ccccc3)C2)cc1 (stereo not given) was tested. Which growth did it give?
Answer: 78.1%

Question: With CC1=C(C)C(=O)C(C(C)C2=C(C)C(=O)C(C)=C(C)C2=O)=C(C)C1=O as the compound, how does the growth read?
Answer: 50.5%

Question: CC1(c2ccc(Br)cc2)NC(=O)NC1=O (stereo not given) was tested. Which growth did it give?
Answer: 113%

Question: How did the growth turn out when CSCc1ncc(-c2ccc(C(F)(F)F)cc2)c(NC2CCCCCC2)n1 was run?
Answer: 3.14% [25 µM] (active)

Question: How did the growth turn out when CC(=O)OC1/C=C\CC/C=C\C1 (stereo not given) was run?
Answer: 101%

Question: How did the growth turn out when CCOC(=O)C1=C(C(F)(F)F)NC(=O)NC1CN1C(=O)c2ccccc2C1=O (stereo not given) was run?
Answer: 82.6%

Question: O=C1NCCN1/N=C/c1c(Cl)nc2n1CCS2 was tested. Which growth did it give?
Answer: 63.7%

Question: COc1cc(OC)c2c(=O)cc(-c3ccccc3)oc2c1 was tested. Which growth did it give?
Answer: 77.6%

Question: For CC(O)CN(CC(C)O)N(CC(C)O)CC(C)O (stereo not given), which growth is on record?
Answer: 98.9%

Question: COc1cc2c(cc1OC)C(Cc1cc(OC)c(OC)cc1[N+](=O)[O-])=NCC2 was tested. Which growth did it give?
Answer: 78.1%

Question: How did the growth turn out when Cc1ccc(C(C)C)c(OCc2ccc(C(=O)N/N=C/c3cccc(O)c3O)cc2)c1 was run?
Answer: 28.8%

Reference: PubChem BioAssay (NCI)
